# From PubChem BioAssay AID1159580 (chemical genetic matrix, 2015)
# Screen size: about 5,500 compounds; about 2,000 (36%) were called active. Roughly 18% stayed inconclusive and do not appear here. Some of the results follow. Unmarked numbers belong to inactive results. No stated cut-off is given here; in the data, active means normalized growth mostly below about 0.91 (no sharp cut-off); inconclusive means no clear call, values can overlap the other calls; inactive means mostly above about 0.92.
# Assay: chemical genetic growth profiling, strain panel (AID 1159580);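 further: tested at 20 µM; growth read once vehicle control cultures reached saturation at 30 °C; 1 = growth at the plate median or of vehicle wells; lower values mean less growth of the strain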
# Conditions: S. cerevisiae deletion strains, growth OD
structure (smiles),measurement,setting,value
CC(C)=CCC/C(C)=C/CC/C(C)=C/CC/C(C)=C/CC/C(C)=C/CC/C(C)=C/CC/C(C)=C/CC/C(C)=C/CC/C(C)=C/CO,normalized growth,"locus YAL021C, strain ccr4, hits give low values",0.988
same,normalized growth,"locus YAL026C, strain drs2, hits give low values",1
same,normalized growth,"locus YAL030W, strain snc1, hits give low values",0.993
same,normalized growth,"locus YBL061C, strain skt5, hits give low values",0.988
same,normalized growth,"locus YBR009C, strain hhf1, hits give low values",0.995
same,normalized growth,"locus YBR023C, strain chs3, hits give low values",1
same,normalized growth,"locus YBR171W, strain sec66, hits give low values",1
same,normalized growth,"locus YBR231C, strain swc5, hits give low values",0.986
same,normalized growth,"locus YBR279W, strain paf1, hits give low values",0.966
same,normalized growth,"locus YCL011C, strain gbp2, hits give low values",0.985
same,normalized growth,"locus YCL016C, strain dcc1, hits give low values",0.99
same,normalized growth,"locus YCL061C, strain MRC1, hits give low values",0.994
same,normalized growth,"locus YCL069W, strain vba3, hits give low values",0.99
same,normalized growth,"locus YCR088W, strain abp1, hits give low values",0.988
same,normalized growth,"locus YDL005C, strain med2, hits give low values",0.992
same,normalized growth,"locus YDL040C, strain nat1, hits give low values",0.992
same,normalized growth,"locus YDR001C, strain nth1, hits give low values",0.99
same,normalized growth,"locus YDR069C, strain doa4, hits give low values",1.01
same,normalized growth,"locus YDR137W, strain rgp1, hits give low values",1.01
same,normalized growth,"locus YDR159W, strain sac3, hits give low values",1.1
same,normalized growth,"locus YDR195W, strain ref2",0.997
same,normalized growth,"locus YDR297W, strain sur2, hits give low values",0.99
same,normalized growth,"locus YDR334W, strain swr1, hits give low values",1.01
same,normalized growth,"locus YDR335W, strain msn5, hits give low values",1
same,normalized growth,"locus YDR392W, strain spt3, hits give low values",1.11
same,normalized growth,"locus YEL003W, strain gim4, hits give low values",1
same,normalized growth,"locus YEL037C, strain rad23, hits give low values",1.02
same,normalized growth,"locus YEL061C, strain CIN8 (second series), hits give low values",0.998
same,normalized growth,"locus YER015W, strain faa2, hits give low values",0.995
same,normalized growth,"locus YER016W, strain bim1, hits give low values",0.991
same,normalized growth,"locus YER111C, strain swi4, hits give low values",0.996
same,normalized growth,"locus YER155C, strain BEM2 (second series), hits give low values",1.01
same,normalized growth,"locus YFR010W, strain ubp6, hits give low values",1.01
same,normalized growth,"locus YGL167C, strain pmr1, hits give low values",1
same,normalized growth,"locus YGL173C, strain kem1, hits give low values",0.998
same,normalized growth,"locus YGL227W, strain vid30, hits give low values",0.983
same,normalized growth,"locus YGL240W, strain doc1, hits give low values",1.03
same,normalized growth,"locus YGL253W, strain hxk2, hits give low values",0.983
same,normalized growth,"locus YHR013C, strain ard1, hits give low values",0.987
same,normalized growth,"locus YHR027C, strain rpn1, hits give low values",0.986
same,normalized growth,"locus YHR030C, strain SLT2, hits give low values",1.02
same,normalized growth,"locus YHR079C, strain IRE1, hits give low values",1.01
same,normalized growth,"locus YHR142W, strain chs7, hits give low values",0.983
same,normalized growth,"locus YJL092W, strain hpr5, hits give low values",1
same,normalized growth,"locus YJL095W, strain BCK1 (second series), hits give low values",0.992
same,normalized growth,"locus YJL095W, strain BCK1, hits give low values",1.01
same,normalized growth,"locus YJL115W, strain asf1, hits give low values",0.989
same,normalized growth,"locus YJL129C, strain trk1, hits give low values",0.961
same,normalized growth,"locus YJL154C, strain vps35, hits give low values",0.995
same,normalized growth,"locus YJL164C, strain tpk1, hits give low values",0.989
same,normalized growth,"locus YJL166W, strain qcr8, hits give low values",0.991
same,normalized growth,"locus YJL187C, strain SWE1, hits give low values",1
same,normalized growth,"locus YJR066W, strain TOR1, hits give low values",0.975
same,normalized growth,"locus YKL160W, strain elf1, hits give low values",0.996
same,normalized growth,"locus YKR026C, strain gcn3, hits give low values",1
same,normalized growth,"locus YKR091W, strain srl3, hits give low values",0.989
same,normalized growth,"locus YLL001W, strain dnm1, hits give low values",0.976
same,normalized growth,"locus YLL026W, hits give low values",0.995
same,normalized growth,"locus YLL041C, strain sdh2, hits give low values",0.996
same,normalized growth,"locus YLR027C, strain aat2, hits give low values",1.03
same,normalized growth,"locus YLR113W, strain HOG1, hits give low values",0.971
same,normalized growth,"locus YLR221C, strain rsa3, hits give low values",0.965
same,normalized growth,"locus YLR258W, strain gsy2, hits give low values",0.992
same,normalized growth,"locus YLR262C, strain YPT6 (second series), hits give low values",1.01
same,normalized growth,"locus YLR320W, strain mms22, hits give low values",0.992
same,normalized growth,"locus YLR342W, strain FKS1, hits give low values",0.993
same,normalized growth,"locus YLR357W, strain rsc2, hits give low values",1.12
same,normalized growth,"locus YLR370C, strain arc18, hits give low values",0.995
same,normalized growth,"locus YLR384C, strain iki3, hits give low values",0.994
same,normalized growth,"locus YML120C, strain ndi1, hits give low values",0.99
same,normalized growth,"locus YMR058W, strain fet3, hits give low values",1.05
same,normalized growth,"locus YMR125W, strain sto1, hits give low values",0.984
same,normalized growth,"locus YMR129W, hits give low values",0.99
same,normalized growth,"locus YMR205C, strain PFK2, hits give low values",0.982
same,normalized growth,"locus YMR231W, strain pep5, hits give low values",1
same,normalized growth,"locus YNL071W, strain lat1, hits give low values",0.992
same,normalized growth,"locus YNL183C, strain NPR1, hits give low values",0.943
same,normalized growth,"locus YNL209W, strain ssb2, hits give low values",0.991
same,normalized growth,"locus YNL248C, strain rpa49, hits give low values",1.16 [resistant] (active)
same,normalized growth,"locus YNL322C, strain KRE1 (second series), hits give low values",0.982
same,normalized growth,"locus YNR049C, strain mso1, hits give low values",1.02
same,normalized growth,"locus YOR001W, strain rrp6, hits give low values",1.03
same,normalized growth,"locus YOR070C, strain gyp1, hits give low values",0.986
same,normalized growth,"locus YOR080W, strain dia2, hits give low values",1
same,normalized growth,"locus YOR083W, strain WHI5, hits give low values",0.977
same,normalized growth,"locus YOR106W, strain vam3, hits give low values",0.969
same,normalized growth,"locus YOR231W, strain MKK1, hits give low values",1
same,normalized growth,"locus YOR265W, strain rbl2, hits give low values",1.01
same,normalized growth,"locus YOR270C, strain vph1, hits give low values",1.12
same,normalized growth,"locus YOR290C, strain snf2, hits give low values",1.08
same,normalized growth,"locus YPL051W, strain arl3, hits give low values",1.02
same,normalized growth,"locus YPL078C, strain atp4, hits give low values",0.996
same,normalized growth,"locus YPL106C, strain sse1, hits give low values",1
same,normalized growth,"locus YPL240C, strain hsp82, hits give low values",1
same,normalized growth,"locus YPL256C, strain CLN2, hits give low values",1.01
